Results published in the supplement of paper PMC11732987, “Enantioselective OTUD7B fragment discovery through chemoproteomics screening and high-throughput optimisation” (Communications Chemistry, 2025).

Tests used:
Assay in all cases: log2 ratio of Biotin-Ahx-Ub-VS probe labelling (fragment/DMSO); higher = less target engagement (more negative = stronger competition), active = hit call of the paper (q ≤ 0.05, log2 ratio ≤ -1)
Conditions in all cases: compound concentration: 200 uM; treatment time: 3 h
OTUD6B = target: T1, OTUD6B (UniProt Q8N6M0)
T1 sequence (whole entry): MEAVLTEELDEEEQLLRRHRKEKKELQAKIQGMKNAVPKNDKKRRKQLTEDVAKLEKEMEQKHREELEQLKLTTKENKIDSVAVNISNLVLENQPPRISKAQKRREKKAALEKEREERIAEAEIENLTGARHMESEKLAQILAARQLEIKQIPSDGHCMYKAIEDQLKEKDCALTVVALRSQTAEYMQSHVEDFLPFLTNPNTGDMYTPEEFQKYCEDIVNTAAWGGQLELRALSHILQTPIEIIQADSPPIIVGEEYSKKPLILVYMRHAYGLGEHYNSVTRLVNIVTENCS
Summary of the method: (§1)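 Triplicate samples of HEK293T lysate, 495 µg each, received fragment at 200 µM or vehicle for 3 h, followed by Biotin-Ahx-Ub-VS (0.5 µM final) for 1 h. After NeutrAvidin enrichment of labelled DUBs and LysC/trypsin digestion, peptides were run by diaPASEF LC-MS/MS. The values are average log2 fragment/vehicle ratios from global-median-normalised Spectronaut label-free quantities, tested by unpaired t-test on proteins having ≥2 unique peptides.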

OTUD7B = target: T2, OTUD7B (UniProt Q6GQQ9)
T2 sequence (whole entry): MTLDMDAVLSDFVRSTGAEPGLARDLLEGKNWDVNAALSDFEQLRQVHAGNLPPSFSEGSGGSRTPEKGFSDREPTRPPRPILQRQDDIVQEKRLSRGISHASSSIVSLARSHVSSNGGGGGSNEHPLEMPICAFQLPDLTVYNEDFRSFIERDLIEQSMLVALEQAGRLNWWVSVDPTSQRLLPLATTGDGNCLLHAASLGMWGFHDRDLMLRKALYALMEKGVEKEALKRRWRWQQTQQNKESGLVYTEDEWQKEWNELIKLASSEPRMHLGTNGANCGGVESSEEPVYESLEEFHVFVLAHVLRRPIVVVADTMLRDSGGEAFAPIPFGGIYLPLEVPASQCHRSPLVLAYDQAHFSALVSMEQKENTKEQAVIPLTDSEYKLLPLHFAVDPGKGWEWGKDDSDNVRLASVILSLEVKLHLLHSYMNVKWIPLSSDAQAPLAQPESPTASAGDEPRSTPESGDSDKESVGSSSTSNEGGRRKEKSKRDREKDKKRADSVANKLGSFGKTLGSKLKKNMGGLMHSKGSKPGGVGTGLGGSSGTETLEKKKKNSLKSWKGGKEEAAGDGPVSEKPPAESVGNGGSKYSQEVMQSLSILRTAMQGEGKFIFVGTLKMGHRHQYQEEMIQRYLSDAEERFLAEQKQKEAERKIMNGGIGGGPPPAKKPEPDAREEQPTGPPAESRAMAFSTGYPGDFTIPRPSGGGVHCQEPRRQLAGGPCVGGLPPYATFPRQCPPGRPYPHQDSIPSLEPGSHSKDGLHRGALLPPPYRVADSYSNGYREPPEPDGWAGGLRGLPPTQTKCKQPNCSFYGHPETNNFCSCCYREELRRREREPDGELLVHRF
Summary of the method: as §1

PRPF8 = PRPF8 (UniProt Q6P2Q9)
Summary of the method: as §1

PSMD7 = target: T3, PSMD7 (UniProt P51665)
T3 sequence (whole entry): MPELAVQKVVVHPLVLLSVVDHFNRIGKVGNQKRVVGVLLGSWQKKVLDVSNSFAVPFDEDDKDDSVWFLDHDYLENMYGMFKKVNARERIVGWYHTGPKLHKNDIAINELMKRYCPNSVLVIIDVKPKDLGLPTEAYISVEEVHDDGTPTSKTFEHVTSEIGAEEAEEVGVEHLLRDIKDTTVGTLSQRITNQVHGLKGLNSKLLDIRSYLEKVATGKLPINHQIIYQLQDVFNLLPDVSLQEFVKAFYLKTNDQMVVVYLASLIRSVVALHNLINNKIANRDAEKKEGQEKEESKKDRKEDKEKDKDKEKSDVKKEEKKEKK
Summary of the method: as §1

UCHL1 = UCHL1 (UniProt P09936)
Summary of the method: as §1

UCHL3 = target: T4, UCHL3 (UniProt P15374)
T4 sequence (whole entry): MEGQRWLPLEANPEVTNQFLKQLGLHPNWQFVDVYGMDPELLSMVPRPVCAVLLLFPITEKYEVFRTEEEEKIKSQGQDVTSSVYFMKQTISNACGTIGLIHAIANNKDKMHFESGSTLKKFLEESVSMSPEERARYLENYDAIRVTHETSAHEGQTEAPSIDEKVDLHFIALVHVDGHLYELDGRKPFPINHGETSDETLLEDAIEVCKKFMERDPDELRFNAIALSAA
Summary of the method: as §1

UCHL5 = target: T5, UCHL5 (UniProt Q9Y5K5)
T5 sequence (whole entry): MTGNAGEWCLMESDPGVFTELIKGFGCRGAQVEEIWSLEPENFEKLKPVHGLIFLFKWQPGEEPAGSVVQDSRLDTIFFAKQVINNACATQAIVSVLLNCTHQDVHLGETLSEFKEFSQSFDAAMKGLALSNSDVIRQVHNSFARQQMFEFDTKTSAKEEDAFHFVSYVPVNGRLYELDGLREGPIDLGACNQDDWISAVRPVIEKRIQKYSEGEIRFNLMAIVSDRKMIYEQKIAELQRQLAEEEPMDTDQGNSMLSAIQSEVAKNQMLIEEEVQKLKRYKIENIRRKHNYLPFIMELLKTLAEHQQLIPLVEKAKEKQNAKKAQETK
Summary of the method: as §1

USP10 = USP10 (UniProt Q14694)
Summary of the method: as §1

USP15 = target: T6, USP15 (UniProt Q9Y4E8)
T6 sequence (whole entry): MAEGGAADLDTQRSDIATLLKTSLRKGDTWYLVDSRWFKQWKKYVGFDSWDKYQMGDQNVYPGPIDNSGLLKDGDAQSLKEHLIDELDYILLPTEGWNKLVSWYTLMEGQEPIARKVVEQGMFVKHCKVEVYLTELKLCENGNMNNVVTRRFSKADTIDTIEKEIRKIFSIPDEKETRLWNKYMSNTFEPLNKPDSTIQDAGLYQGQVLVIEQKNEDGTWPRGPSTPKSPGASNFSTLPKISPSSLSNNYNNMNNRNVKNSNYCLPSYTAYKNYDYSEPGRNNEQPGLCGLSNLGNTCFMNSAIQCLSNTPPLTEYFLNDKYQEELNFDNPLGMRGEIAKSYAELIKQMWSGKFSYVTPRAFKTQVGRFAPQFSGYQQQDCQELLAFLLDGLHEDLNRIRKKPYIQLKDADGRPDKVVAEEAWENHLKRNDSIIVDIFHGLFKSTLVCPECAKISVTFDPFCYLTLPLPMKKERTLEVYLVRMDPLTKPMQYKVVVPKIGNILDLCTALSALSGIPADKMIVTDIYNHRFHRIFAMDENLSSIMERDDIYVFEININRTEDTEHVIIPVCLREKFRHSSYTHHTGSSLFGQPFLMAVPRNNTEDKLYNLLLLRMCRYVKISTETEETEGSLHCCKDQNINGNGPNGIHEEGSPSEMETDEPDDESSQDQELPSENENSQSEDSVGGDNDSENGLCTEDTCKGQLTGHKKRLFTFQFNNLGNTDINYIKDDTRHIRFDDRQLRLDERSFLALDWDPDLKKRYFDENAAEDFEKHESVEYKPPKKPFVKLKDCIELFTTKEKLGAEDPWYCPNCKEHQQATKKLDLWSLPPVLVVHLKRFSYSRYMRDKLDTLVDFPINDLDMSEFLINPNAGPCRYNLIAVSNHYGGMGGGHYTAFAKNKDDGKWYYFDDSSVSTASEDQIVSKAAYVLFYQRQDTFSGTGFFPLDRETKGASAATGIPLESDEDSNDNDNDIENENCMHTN
Summary of the method: as §1

USP16 = USP16 (UniProt Q9Y5T5)
Summary of the method: as §1

Measured: log2 ratio of Biotin-Ahx-Ub-VS probe labelling

Sequence of USP10 (Q14694 whole entry): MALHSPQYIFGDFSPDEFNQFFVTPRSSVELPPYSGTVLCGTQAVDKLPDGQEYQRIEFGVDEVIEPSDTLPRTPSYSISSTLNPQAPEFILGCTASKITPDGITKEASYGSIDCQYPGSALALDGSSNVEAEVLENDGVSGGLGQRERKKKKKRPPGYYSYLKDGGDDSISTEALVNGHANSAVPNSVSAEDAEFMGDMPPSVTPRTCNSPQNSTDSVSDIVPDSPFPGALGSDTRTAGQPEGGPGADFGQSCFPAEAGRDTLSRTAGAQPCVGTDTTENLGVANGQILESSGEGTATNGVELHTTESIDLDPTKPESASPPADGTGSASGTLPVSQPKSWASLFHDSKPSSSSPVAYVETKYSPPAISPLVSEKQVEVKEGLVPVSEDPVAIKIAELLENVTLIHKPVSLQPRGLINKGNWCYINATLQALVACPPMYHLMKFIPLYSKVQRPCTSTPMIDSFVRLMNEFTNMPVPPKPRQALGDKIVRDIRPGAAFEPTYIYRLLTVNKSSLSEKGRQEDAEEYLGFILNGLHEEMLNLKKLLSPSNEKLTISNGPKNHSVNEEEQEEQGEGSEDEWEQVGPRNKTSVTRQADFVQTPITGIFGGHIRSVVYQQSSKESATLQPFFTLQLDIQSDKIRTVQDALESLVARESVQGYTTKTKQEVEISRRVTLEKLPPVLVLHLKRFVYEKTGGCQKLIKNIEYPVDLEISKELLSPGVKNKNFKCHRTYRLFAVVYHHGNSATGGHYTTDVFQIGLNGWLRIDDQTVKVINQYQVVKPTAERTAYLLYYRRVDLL
Sequence of UCHL1 (P09936 whole entry, looked up): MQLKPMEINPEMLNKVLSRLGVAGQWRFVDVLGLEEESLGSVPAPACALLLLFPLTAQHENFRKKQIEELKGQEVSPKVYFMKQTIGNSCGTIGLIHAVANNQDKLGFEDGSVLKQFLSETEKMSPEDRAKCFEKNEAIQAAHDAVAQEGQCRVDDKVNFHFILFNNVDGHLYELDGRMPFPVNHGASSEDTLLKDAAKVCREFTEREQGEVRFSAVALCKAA
Sequence of USP16 (Q9Y5T5 whole entry, looked up): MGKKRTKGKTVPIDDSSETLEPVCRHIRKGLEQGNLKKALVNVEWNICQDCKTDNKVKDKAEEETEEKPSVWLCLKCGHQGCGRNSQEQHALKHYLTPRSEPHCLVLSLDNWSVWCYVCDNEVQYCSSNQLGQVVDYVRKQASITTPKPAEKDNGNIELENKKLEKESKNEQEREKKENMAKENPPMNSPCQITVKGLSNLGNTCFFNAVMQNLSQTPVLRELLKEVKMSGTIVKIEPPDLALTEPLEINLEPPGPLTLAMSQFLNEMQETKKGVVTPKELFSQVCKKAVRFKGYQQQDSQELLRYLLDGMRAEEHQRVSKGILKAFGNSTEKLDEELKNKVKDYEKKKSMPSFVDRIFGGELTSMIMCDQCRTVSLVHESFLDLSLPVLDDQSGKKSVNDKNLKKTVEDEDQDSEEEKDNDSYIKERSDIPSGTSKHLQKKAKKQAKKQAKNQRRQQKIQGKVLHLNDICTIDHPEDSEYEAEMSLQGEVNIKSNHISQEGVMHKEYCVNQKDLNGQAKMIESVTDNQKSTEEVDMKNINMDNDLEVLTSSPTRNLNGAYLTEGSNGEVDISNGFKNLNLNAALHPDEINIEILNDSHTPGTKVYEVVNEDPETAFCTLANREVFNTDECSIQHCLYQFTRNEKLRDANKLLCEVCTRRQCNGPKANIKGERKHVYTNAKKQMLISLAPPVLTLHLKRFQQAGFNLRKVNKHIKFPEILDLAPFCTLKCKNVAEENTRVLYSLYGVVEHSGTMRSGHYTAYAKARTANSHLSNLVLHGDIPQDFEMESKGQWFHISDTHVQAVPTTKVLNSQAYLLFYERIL

CC(c1ccccc1)N(C)C(=O)CCl (stereo not given)
inactive: OTUD6B 0.00154 | OTUD7B -0.433 | PRPF8 -0.049 | PSMD7 0.0333 | UCHL1 -0.925 | UCHL3 0.257 | UCHL5 -0.0435 | USP10 -0.134 | USP15 -0.334 | USP16 -0.635
